# Compound activity: PubChem, several laboratories
# Sampled rows, rich in hits. Any-hit rate of the full collection: about 1.2%.
# LMP1 NFkB inh: Epstein-Barr LMP1 NF-kappaB reporter inhibition; actives 0.69% (n = 350,000); inhibition, % at 12.5 µM; LMP1-induced NF-kappaB luciferase reporter cells, luminescence; in the data active = inhibition above about 41%;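 also: 0% = neutral control wells and 100% = reference inhibitor control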
# SRC2 inh: human SRC2 (NCOA2) inhibition | actives 0.17% (n = 370,000) | HEK293 GAL4-SRC2 luciferase reporter, luminescence | inhibition, % at 9 µM | Q15596;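 active = inhibition above the mean inhibition of all tested compounds plus 3 SD, set per campaign, cut at about 52% in these data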;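 also: 0% = DMSO treated cells and 100% = cells given Gossypol at 36 µM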
# Shn3 inh set2: reduces Shn3 3'UTR luciferase signal in osteoblasts. Clone20 osteoblast Shn3 3'UTR firefly luciferase, 24 h. inhibition, % at 12.5 µM. actives 0.52% (n = 360,000). AID 588674;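 active = mean inhibition of at least 75% with every replicate also reaching 75%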;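 also: 0% = median of neutral control wells and 100% = pilot-screen positive control compound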
# SRC3 inh: inhibitors of human steroid receptor coactivator 3 (SRC3) | inhibition, % at 3.6 µM | actives 0.17% (n = 360,000) | Q9Y6Q9 | HEK293 GAL4-SRC3 luciferase reporter, luminescence | AID 588352;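 active = inhibition above a per-campaign cutoff, the mean of all compounds plus 3 SD, cut at about 60% in these data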;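 also: 0% = DMSO-treated cells and 100% = gossypol-treated cells at 36 µM; higher means less SRC3-driven luciferase light from the GAL4 reporter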
# SRC1 inh: inhibitors of human steroid receptor coactivator 1 (SRC1) | inhibition, % at 3.6 µM | HEK293 GAL4-SRC1 luciferase reporter, luminescence | Q15788 | actives 0.12% (n = 360,000);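 active = inhibition above the campaign mean plus 3 SD, with each screening campaign given its own cutoff, cut at about 60% in these data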;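 also: 0% = DMSO treated cells and 100% = gossypol at 36 µM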
# NR5A2 inv ag: inverse agonists of human LRH-1 (NR5A2). O00482. HEK293T StAR-luciferase reporter, LRH-1 transfected, 24 h. inhibition, % at 3.6 µM. actives 0.13% (n = 360,000). AID 602396;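 active = inhibition above the mean inhibition of all tested compounds plus 3 SD, cut at about 73% in these data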;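 also: 0% = DMSO wells and 100% = reporter-only cells lacking LRH-1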
# * marks the source's active call; other numbers are inactive results; ? = inconclusive; · = no result shown; ! = not confirmed by another sample.
SMILES,LMP1 NFkB inh,SRC2 inh,Shn3 inh set2,SRC3 inh,SRC1 inh,NR5A2 inv ag
CC(C)(C)C(=O)Nc1cc2nn(-c3ccccc3)nc2cc1Cl,75.3*,72.7*,84.1,81.5*,81.5*,82.9*
O=C(Nc1nc2c(F)cc(F)cc2s1)c1ccccn1,44.3*,-43.8,87.6*,-110.4,-132.5,-118.0
COc1ccc(S(=O)(=O)/N=C2\C=C(Nc3ccc(O)cc3)C(=O)c3ccccc32)cc1,74.0*,73.9*,96.8*,88.0*,89.5*,92.6*
Cn1c(=O)[nH]c(=O)c2c1nc(CN1CCOCC1)n2CCCc1ccccc1,84.6*,-14.4,4.7,-4.5,13.7,-29.6
COCCCN1C(=O)[C@H](CC(=O)NCc2cccc3ccccc23)[C@]2(C(=O)OC)CCCCC=C12,·,11.4,·,·,·,·
CCCOc1ccc(/C=N/NC(=S)Nc2ccccc2[N+](=O)[O-])c(O)c1,·,52.5*,·,·,·,·
CC(C)(C)C(=O)Cn1ncc(N2CCOCC2)c(Cl)c1=O,10.9,-12.9,3.5,-8.8,-17.0,-23.1
C[C@@H]1C=CCCO[C@]12C(=O)N(Cc1ccc(F)cc1)c1ccccc12,·,13.8,·,·,·,·
O=c1c([N+](=O)[O-])cn(Cc2ccccc2)c(=O)n1Cc1ccccc1,67.5*,-24.1,-38.2,-7.7,11.7,22.0
CCOC(=O)C1(Cc2cccc(OC)c2)CCN(C/C=C/c2ccccc2)CC1,18.8,24.3,67.2,4.6,-6.0,-3.5
O=C(CSc1ccc(-c2ccc3c(c2)OCO3)nn1)Nc1nccs1,-14.2,-23.2,-21.6,-7.2,1.9,-10.4
COc1ccccc1CCn1cnc(-c2cccc(Br)c2)c1CC(C)C,·,15.4,·,·,·,·
COC(=O)c1ccc(S(=O)(=O)N2CCC(NC(=O)CCc3ccccc3)CC2)cc1,·,-6.8,·,·,·,·
CCN1CCN(Cc2ccc(NC(=O)c3cccc(-c4ccc5nc(NC(=O)C6CC6)sc5n4)c3)cc2C(F)(F)F)CC1,·,37.2,·,·,·,·
COc1ccc(C(NC(C)=O)c2cc(Cl)c3cccnc3c2O)cc1OC (stereo unspecified),-5.3,-14.9,88.7*,23.6,20.5,-7.5
COc1ccc2c(c(-c3ccccc3)cn2C)c1-c1ccccc1,·,-5.2,·,·,·,·
Cc1ccc2ccc3ccc(C)nc3c2n1,39.0,3.5,?,56.4,52.9,88.9*
Cc1[nH]c(=O)c(C(=O)/C=C/c2ccccc2F)c2c1CCCC2,81.0*,60.6*,5.6,86.7*,61.7*,65.2
CCOc1cc(/C=C2/C(=N)N3N=C(CC)SC3=NC2=O)ccc1OC(=O)c1ccco1,42.7*,13.8,11.7,-3.6,-1.4,37.3
COC(=O)CS(=O)(=O)c1nnc([C@H](Cc2ccccc2)NC(=O)OC(C)(C)C)o1,2.5,-10.4,96.1*,0.6,-15.2,-22.3
CCCCC1(CO)C(=O)N(c2ccccc2)N(c2ccccc2)C1=O,-5.2,5.4,·,17.1,-4.0,19.6
Cc1ccc(C)c(S(=O)(=O)N2CCN(Cc3ccc(O)c4ncccc34)CC2)c1,19.2,15.6,90.8*,4.9,12.5,23.3
CCC(=O)c1cn(CC(=O)Nc2cccc(C)c2C)c2ccccc12,-7.8,10.2,84.2,10.6,1.5,-1.9
O=S(=O)(/C(=C\c1ccc(C(F)(F)F)cc1)c1nc2ccccc2[nH]1)c1ccccc1,0.8,·,92.8*,40.0,48.5,31.4
Nc1nc(N)c2c(ccc3c2ccn3Cc2cccc([N+](=O)[O-])c2)n1,·,23.1,75.6,64.4*,64.6*,54.8
SMILES,LMP1 NFkB inh,SRC2 inh,Shn3 inh set2,SRC3 inh,SRC1 inh,NR5A2 inv ag
COc1ccccc1C(NC(C)=O)c1cc(Cl)c2cccnc2c1O (stereo unspecified),31.2,32.2,?,21.0,33.1,8.0
O=C(Nc1ccc(Cl)c(Cl)c1)Nc1nccs1,66.3*,-3.8,51.4,-35.1,-6.8,-37.1
Cc1ccc(-n2c(SCC(=O)Nc3ccccc3-c3ccccc3)nnc2-c2cccnc2)cc1,·,-7.3,·,·,·,·
CCN(CC(=O)Nc1ccc(OC)cc1)C(=O)CSCC(=O)Nc1cc(C)on1,2.9,-7.7,-12.9,79.1*,0.3,-0.6
CN(CCNC(=O)C1CCN(S(=O)(=O)N2CCOCC2)CC1)CCc1ccccc1,41.5*,-2.2,3.6,11.3,-0.1,5.9
CO[C@@]12[C@@H]3N[C@@H]3CN1C1=C(C(=O)C(N)=C(C)C1=O)[C@@H]2COC(N)=O,61.6*,-18.4,25.6,35.1,21.6,7.7
c1ccc2c(c1)CCN(c1ncnc3c1[nH]c1ccccc13)C2,39.1,36.1,89.0*,31.8,22.8,46.2
COc1cccc(N(C(=O)c2cnccn2)C(C(=O)NC2CCCCC2)c2ccc(Cl)cc2)c1 (stereo unspecified),-1.0,-5.1,3.5,-4.0,2.8,0.9
CCOC(=O)c1nc(S(C)(=O)=O)ncc1N1CCOCC1,-1.7,7.2,-9.7,17.2,1.8,-2.1
Cc1ccc(Cn2nnc3c2-c2ccccc2S(=O)(=O)N(C2CC2)C3)cc1,·,-12.1,·,·,·,·
N#CC1=C(N)N2C(=C(C#N)C1c1cccc(Br)c1)Nc1ccccc12 (stereo unspecified),51.8*,9.8,87.7*,12.4,8.8,4.8
CCc1ccc(-c2nnn(CCC(=O)OC)n2)cc1,?,76.4*,18.2,25.5,26.5,23.1
O=C(CSc1ccccn1)Nc1nonc1[N+](=O)[O-],-0.8,23.2,95.1*,6.5,-16.1,41.7
O=C(NC1C(=O)NNC1c1ccccc1)c1ccccc1 (stereo unspecified),44.2*,-16.0,-55.8,-30.6,-57.2,-86.6
CN(C)c1ccc(/C=C/c2cccc[n+]2[O-])cc1,-1.1,-62.8,-28.4,-89.2,-77.4,-110.5
O=C(NCCC1=CCCCC1)C1CCN(S(=O)(=O)c2ccccc2[N+](=O)[O-])CC1,·,-18.1,·,·,·,·
CCCC(CCC)C(=O)O,58.0*!,13.2,74.1,-7.3,-4.4,-3.7
O=C(Nc1ccccc1)Nc1cc(Cl)cc(Cl)c1,-3.5,12.3,66.5,10.1,-7.2,-12.9
Cc1c(CCC(=O)O)c(=O)oc2cc3oc4c(c3cc12)CCCC4,18.9,64.0*,29.0,13.8,-20.4,14.0
CCn1c2ccccc2c2cc(NC(=O)c3ccccc3-c3ccccc3C(=O)O)ccc21,51.6*,-2.5,14.8,-12.4,8.7,3.6
C[C@H](O)[C@@H]1CN2CCc3c([nH]c4c(-c5ccccc5)cccc34)[C@@H]2C[C@@H]1N(C)C(=S)Nc1ccc(C#N)cc1,·,-22.4,·,·,·,·
C[C@@H]1COc2cc(N3CCSCC3)ccc2S(=O)(=O)N1C,·,15.1,·,·,·,·
O=C(Nc1nnc(N2CCCCCC2)s1)c1cc(-c2ccc(Br)cc2)on1,86.3*,7.2,-11.9,3.6,10.5,15.3
Cc1ccc(C(=O)/C=C/Nc2ccccn2)cc1,68.6*,45.0,68.9,18.7,-12.7,-58.6
